Here are results for ten compounds from ChEMBL document CHEMBL3988442, “University of Dundee, Small-Polar-MMV Screening Library” (2021).

Holding throughout (design): scale not given: direction of the effect not stated beside the values
For experiment [1], the target named is Protein translocase subunit SecA (Escherichia coli (strain K12)) (UniProt P10408). The experiment is described as follows: Assay to Identify E. coli SecA ATPase Inhibitors. The format is functional. To be noted: 30 µM.
Experiment [2] concerns the target T1, Ubiquitin-activating enzyme e1, putative (Leishmania donovani (strain BPK282A1)) (UniProt E9BSI1).
T1 sequence (whole entry): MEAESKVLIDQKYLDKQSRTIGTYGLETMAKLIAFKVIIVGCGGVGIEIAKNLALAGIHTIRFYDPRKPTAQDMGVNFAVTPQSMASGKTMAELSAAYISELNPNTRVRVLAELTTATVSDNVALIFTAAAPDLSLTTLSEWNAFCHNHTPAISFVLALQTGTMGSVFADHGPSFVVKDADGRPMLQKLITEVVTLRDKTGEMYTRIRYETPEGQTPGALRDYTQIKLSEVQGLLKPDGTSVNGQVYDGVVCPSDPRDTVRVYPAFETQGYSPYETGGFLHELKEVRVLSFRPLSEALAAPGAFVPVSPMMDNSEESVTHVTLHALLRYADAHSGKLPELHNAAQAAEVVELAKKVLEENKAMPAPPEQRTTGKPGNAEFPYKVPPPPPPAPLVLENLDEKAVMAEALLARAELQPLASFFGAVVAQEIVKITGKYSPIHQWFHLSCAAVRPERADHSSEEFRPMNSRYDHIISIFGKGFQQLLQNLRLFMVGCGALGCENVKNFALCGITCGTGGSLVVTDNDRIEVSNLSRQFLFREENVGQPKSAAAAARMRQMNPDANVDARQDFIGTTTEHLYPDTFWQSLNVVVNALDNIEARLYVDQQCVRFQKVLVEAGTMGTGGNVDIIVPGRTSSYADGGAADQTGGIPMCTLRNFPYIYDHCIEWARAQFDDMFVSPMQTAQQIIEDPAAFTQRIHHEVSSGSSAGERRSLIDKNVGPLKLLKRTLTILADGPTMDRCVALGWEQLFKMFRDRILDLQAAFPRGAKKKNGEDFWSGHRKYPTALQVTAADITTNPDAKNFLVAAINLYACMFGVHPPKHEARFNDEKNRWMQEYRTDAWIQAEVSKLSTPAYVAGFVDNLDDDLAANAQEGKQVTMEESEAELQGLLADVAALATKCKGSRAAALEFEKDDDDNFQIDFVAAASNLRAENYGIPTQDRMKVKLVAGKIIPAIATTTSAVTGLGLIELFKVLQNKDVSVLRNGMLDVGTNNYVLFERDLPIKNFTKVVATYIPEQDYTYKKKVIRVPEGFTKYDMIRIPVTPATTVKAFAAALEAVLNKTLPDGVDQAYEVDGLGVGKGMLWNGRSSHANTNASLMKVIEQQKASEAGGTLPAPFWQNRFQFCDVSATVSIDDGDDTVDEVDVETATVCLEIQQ
Description: Leishmania donovani Ubiquitin Activating Enzyme (LdE1). The class given is functional. Conditions: 30 µM.

Experiment [3] addresses AMP-activated protein kinase, AMPK (Homo sapiens) (UniProt P54646+O43741+P54619+Q9UGJ0+Q9Y478+Q13131+Q9UGI9). Description: AMP-dependent Kinase enzyme assay. An in vitro enzyme assay that detects ADP turnover that is directly proportional to AMPK activity. This uses naive AMPK that is activated during the assay with MK-8722. The class given is functional. Conditions: 30 µM.

The target in experiment [4] is Sialic acid-binding Ig-like lectin 9 (Homo sapiens) (UniProt Q9Y336). The experiment is described as follows: Hs-Siglec9 ALPHAscreen SOP 20170721. To be noted: 10 µM. Background: Bead proximity is the source of the signal in Alpha formats.
Sialic acid-binding Ig-like lectin 9 (Homo sapiens), sequence (Q9Y336 whole entry): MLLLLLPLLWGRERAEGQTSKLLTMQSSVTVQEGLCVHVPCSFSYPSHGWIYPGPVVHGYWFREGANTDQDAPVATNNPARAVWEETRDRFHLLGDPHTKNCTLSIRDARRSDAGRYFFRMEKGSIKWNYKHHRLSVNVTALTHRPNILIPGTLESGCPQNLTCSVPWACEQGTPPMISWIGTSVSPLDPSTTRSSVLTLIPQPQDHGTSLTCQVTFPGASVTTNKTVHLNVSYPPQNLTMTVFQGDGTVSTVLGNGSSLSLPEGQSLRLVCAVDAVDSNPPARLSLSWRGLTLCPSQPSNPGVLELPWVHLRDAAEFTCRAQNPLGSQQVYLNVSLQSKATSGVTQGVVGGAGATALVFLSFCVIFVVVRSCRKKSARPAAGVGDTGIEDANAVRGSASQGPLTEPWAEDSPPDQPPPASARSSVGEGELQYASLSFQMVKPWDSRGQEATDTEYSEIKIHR
Experiment [5] deals with Trypanosoma cruzi. Description: Trypanosoma cruzi phosphomannomutase and mannose-1-phosphate guanylyltransferase assay. Conditions: 10 µM. The class given is functional.
Experiment [6] addresses T2, Arginase-2, mitochondrial (Homo sapiens) (UniProt P78540).
T2 sequence (whole entry): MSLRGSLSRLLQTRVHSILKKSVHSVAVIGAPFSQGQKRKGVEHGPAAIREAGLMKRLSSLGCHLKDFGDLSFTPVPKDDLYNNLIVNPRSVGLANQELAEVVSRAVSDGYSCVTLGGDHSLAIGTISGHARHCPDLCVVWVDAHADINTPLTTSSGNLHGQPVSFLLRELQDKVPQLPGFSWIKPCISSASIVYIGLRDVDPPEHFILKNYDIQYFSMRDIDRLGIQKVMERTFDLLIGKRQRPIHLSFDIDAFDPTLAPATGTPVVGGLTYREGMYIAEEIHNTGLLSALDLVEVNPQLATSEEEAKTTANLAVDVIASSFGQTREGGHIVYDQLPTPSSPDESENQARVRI
Description: in vitro enzyme assay to detect the production of urea directly proportional to the activity of Arginase II. Also: in the data most compounds retested in dose-response had high values. The class given is functional. Conditions: 33.3 µM.

In experiment [7] the target is T3, Proteasome subunit beta (Trypanosoma cruzi) (UniProt O96673).
T3 sequence (whole entry): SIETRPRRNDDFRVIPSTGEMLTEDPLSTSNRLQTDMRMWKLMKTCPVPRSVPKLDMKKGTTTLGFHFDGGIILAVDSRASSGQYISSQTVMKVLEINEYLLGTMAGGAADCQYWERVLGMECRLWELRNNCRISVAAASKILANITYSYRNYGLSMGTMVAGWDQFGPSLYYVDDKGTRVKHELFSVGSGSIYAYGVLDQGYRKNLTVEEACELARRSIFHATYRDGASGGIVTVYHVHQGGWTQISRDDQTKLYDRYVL
Description: Trypanosoma cruzi proteasome chymotrypsin-like activity (TcProtChymo) assay. Also: in the data most compounds retested in dose-response had high values. The format is functional. To be noted: 9.37 µM.

The species named for experiment [8] is Homo sapiens. Description: To identify inhibition of the IFN signalling (Jak-Stat) pathway via expression of an eGFP reporter gene under the control of an IFN-stimulated response element (ISRE) containing MxA promoter. The class given is functional. Conditions: 30 µM. (In general: Reporter assays use an easily measured gene product as a stand-in for the process of interest.)

Experiment [9] concerns the target T4, Tyrosyl-tRNA synthetase, putative (Trypanosoma cruzi (strain CL Brener)) (UniProt Q4DSP6).
T4 sequence (whole entry): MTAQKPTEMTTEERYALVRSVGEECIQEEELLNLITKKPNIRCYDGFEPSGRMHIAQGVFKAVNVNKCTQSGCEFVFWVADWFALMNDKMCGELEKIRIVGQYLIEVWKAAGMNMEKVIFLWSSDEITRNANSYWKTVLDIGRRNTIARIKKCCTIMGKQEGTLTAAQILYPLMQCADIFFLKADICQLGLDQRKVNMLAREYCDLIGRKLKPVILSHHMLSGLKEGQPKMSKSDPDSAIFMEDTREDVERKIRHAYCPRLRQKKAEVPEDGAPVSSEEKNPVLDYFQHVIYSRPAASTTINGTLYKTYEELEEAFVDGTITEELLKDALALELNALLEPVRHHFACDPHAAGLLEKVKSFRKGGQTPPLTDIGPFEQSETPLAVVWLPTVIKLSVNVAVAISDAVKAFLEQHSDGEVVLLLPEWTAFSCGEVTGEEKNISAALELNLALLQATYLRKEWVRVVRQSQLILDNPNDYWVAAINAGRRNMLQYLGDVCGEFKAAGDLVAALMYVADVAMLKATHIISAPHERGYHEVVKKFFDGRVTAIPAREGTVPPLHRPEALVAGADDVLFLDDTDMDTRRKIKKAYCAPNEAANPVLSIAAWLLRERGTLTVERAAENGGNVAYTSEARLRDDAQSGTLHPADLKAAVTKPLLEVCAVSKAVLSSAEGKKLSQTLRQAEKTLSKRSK
Description: Trypanosoma cruzi tyrosyl tRNA synthetase (TcYRS) _High Tyrosine SOP. Also: in the data most compounds retested in dose-response had high values. The class given is functional. Conditions: 30 µM.

Experiment [10] addresses T4, Tyrosyl-tRNA synthetase, putative (Trypanosoma cruzi (strain CL Brener)). Description: Trypanosoma cruzi tyrosyl tRNA synthetase (TcYRS) SOP. The format is functional. Conditions: 30 µM.
Experiment [11] addresses Chromo domain-containing protein 1 (Saccharomyces cerevisiae (strain ATCC 204508 / S288c) (Baker's yeast)) (UniProt P32657). The experiment is described as follows: ScCHD-1 Enzyme Inhibition Assay. Also: in the data most compounds retested in dose-response had high values. The class given is functional. To be noted: 30 µM.

For some assays here: Entries with a potency or affinity are not part of this list.

Chromo domain-containing protein 1 (Saccharomyces cerevisiae (strain ATCC 204508 / S288c) (Baker's yeast)), sequence (P32657 whole entry, the tested form may be a part): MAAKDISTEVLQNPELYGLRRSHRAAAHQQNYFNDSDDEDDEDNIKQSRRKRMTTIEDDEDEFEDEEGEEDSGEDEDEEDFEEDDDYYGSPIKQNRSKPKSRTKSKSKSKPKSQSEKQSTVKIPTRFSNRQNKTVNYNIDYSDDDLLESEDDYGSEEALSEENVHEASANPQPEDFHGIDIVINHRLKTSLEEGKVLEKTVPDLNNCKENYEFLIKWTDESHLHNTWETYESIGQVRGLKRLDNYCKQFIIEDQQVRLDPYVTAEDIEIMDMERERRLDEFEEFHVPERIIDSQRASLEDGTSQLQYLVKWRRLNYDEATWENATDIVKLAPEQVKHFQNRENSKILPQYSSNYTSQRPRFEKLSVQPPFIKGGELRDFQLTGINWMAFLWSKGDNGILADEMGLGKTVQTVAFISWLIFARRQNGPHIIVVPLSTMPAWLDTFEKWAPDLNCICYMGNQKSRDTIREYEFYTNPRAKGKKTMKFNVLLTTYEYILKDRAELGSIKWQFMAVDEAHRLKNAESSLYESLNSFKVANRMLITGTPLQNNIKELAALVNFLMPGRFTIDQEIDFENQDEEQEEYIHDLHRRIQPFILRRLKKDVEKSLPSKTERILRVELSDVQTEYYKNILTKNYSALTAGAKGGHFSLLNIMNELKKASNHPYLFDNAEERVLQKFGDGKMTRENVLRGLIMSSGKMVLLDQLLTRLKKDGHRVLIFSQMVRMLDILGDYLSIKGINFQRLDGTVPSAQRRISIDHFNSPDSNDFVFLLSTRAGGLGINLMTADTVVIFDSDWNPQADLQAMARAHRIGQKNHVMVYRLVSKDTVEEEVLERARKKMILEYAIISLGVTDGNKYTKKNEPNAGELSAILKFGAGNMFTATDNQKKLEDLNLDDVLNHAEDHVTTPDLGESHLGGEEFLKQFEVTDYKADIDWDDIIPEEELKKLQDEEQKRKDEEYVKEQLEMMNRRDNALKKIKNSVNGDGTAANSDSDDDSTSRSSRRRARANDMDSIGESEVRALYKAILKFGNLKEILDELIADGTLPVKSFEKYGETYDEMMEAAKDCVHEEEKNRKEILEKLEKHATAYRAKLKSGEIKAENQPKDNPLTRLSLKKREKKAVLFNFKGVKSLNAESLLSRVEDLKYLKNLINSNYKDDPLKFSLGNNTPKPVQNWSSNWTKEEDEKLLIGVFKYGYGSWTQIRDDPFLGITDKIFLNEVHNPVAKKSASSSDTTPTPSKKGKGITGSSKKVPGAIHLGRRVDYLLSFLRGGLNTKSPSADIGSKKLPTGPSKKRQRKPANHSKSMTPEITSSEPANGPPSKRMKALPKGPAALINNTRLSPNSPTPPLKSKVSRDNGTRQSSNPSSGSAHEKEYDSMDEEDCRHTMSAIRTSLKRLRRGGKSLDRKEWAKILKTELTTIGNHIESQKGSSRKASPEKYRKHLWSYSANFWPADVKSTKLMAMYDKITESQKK
Protein translocase subunit SecA (Escherichia coli (strain K12)), sequence (P10408 whole entry): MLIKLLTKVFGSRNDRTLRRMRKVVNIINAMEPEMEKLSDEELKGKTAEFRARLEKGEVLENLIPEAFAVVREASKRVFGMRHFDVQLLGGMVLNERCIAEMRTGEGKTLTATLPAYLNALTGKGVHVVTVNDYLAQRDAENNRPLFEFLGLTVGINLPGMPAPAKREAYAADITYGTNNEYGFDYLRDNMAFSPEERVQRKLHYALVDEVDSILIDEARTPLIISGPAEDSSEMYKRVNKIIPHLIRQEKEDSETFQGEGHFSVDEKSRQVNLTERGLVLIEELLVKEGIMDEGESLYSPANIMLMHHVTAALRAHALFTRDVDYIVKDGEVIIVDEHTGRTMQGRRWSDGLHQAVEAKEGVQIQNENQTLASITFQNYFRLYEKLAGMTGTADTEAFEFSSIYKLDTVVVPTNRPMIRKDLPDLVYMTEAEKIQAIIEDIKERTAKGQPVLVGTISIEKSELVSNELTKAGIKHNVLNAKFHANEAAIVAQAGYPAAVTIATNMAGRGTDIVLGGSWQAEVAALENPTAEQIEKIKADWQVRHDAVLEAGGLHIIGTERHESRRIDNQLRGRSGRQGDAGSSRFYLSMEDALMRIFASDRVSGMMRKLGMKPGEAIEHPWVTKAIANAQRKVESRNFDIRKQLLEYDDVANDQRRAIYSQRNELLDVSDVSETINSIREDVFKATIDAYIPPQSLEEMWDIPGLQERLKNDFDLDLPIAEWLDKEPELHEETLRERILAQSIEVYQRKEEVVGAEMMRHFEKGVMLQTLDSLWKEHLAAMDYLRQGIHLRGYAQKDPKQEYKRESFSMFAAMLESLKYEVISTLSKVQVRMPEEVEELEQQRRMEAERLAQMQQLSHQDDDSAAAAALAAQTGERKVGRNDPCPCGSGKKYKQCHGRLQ

In the case of `CCc1nc(CN2CCCN(c3ncnc4ccccc34)CC2)no1`, the Percent Effect in experiment [1] was 0.435%; in [2], 13%; in experiment [3] it was -3.4%; in experiment [4], 2.9%; in [5], 4.03%; in [6], -12.4%. In addition, the Percent Effect in experiment [7] is 18.3%; in experiment [8] it was 74.7%; in [9], 3.23%; in experiment [10] it was 16.1%; in [11], -2.22%.
Take `O=C(C1=CCCC1)N1CCO[C@H]2[C@@H](Oc3ccccn3)CC[C@@H]21`: the Percent Effect in experiment [1] is -2.61%; in experiment [2] it was 13.3%; in experiment [3], 4.5%; in experiment [4] it was 0.0747%; in experiment [5], 0.787%; in experiment [6], 3.96%. Also, the Percent Effect is 9.96% in experiment [7]; 9.01% in experiment [8]; 7.45% in experiment [9]; 16.7% in [10]; -3.61% in experiment [11].
As to `COCC(c1cccc(C(F)(F)F)c1)N(C)C(=O)c1ccncc1` (stereo not given), the Percent Effect in experiment [1] was -4.42%; in experiment [2], 21.1%; in experiment [3], -0.328%; in experiment [4], -2.24%; in [5], 8.46%; in experiment [6], -4.21%. Also, the Percent Effect is 23.2% in [7]; 26.2% in experiment [8]; 8.33% in [9]; 21.9% in experiment [10]; -14.7% in experiment [11].
For the compound `O=C(c1cscn1)N1CC[C@]2(C[C@@H](OCCN3CCCC3)CO2)C1`, the Percent Effect in experiment [1] was -1.81%; in experiment [2], 13.3%; in experiment [3], 1.02%; in experiment [4] it was -2.21%; in [5], -2.95%; in [6], -0.699%. For the same compound, the Percent Effect in experiment [7] is 11.4%; in experiment [8] it was 7.58%; in experiment [9], 5.32%; in [10], 14.1%; in experiment [11], -0.0589%.
With `COCc1ccccc1CNCc1c(C)nn(C)c1N(C)C`, the Percent Effect in experiment [1] is -5.19%; in [2], 10.8%; in experiment [3], -41.2%; in experiment [4] it was 6.46%; in experiment [5], -0.849%; in [6] it was 0%. The Percent Effect in experiment [7] was -5.04%; in experiment [8], -1.56%; in [9] it was 9.36%; in [10], 6.17%; in [11], -5.6%.
On to `CC1CCN(S(=O)(=O)NCC2CCOc3ccccc3C2)CC1` (stereo not given), for which the Percent Effect in [1] is -7.79%; in experiment [2], 2.6%; in [3], 4.04%; in [4], 4.95%; in [5] it was -2.46%; in [6], -8.28%. Moreover, the Percent Effect in experiment [7] is 6.16%; in experiment [8], 23.1%; in experiment [9], 0%; in [10], 3.7%; in experiment [11], -0.0656%.
`CC(C)COC(C)C(=O)NCc1ccc(N(C)C)cc1` (stereo not given): the Percent Effect in experiment [1] is -2.38%; in experiment [2], 23.4%; in [3], 3.83%; in experiment [4], -18.6%; in experiment [5], 2.06%; in experiment [6], -2.32%. The Percent Effect was 23.4% in [7]; 5.87% in experiment [8]; 5.71% in experiment [9]; 30.6% in [10]; -26.1% in experiment [11].
Take `Cc1nc(C)n(CC2CCCN(Cc3cccc(C#N)c3)C2)n1` (stereo not given): the Percent Effect in experiment [1] is -3.63%; in experiment [2], -18.9%; in experiment [3], -7.23%; in experiment [4], 5.42%; in experiment [5], -1.23%; in experiment [6] it was -7.62%. For the same compound, the Percent Effect in [7] was 5.59%; in [8], 3.79%; in experiment [9], 6.4%; in [10] it was 13.6%; in [11], -5.48%.
Regarding `c1csc(CN2CCn3c(Cn4cncn4)cnc3C2)n1`, the Percent Effect in experiment [1] was -3.71%; in experiment [2], 2.67%; in [3] it was 12.1%; in experiment [4] it was 4.38%; in experiment [5], -0.984%; in experiment [6], 4.43%. Moreover, the Percent Effect is 6.08% in [7]; -18.1% in experiment [8]; 2.13% in experiment [9]; 1.28% in experiment [10]; -1.62% in experiment [11].
Turning to `CO[C@H]1CCN(S(=O)(=O)c2cn(C)cn2)[C@H]1Cc1cccnc1`, the Percent Effect in [1] is -3.74%; in experiment [2] it was 8%; in [3], -3.32%; in experiment [4], -5.55%; in experiment [5], 6.37%; in experiment [6], -49.6%. Further, the Percent Effect is 7.86% in experiment [7]; -0.203% in experiment [8]; 3.12% in experiment [9]; 15% in experiment [10]; -9.19% in [11].
